# Results published in PubChem BioAssay (NCI).
# This is part of a sample that, as a whole, favours compounds with a hit. Of some 83,000 tested, about 20% had one in any assay.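 Each cell line was grown in a 96-well plate and treated with one concentration of compound for 48 hours. Values below 10 were considered active.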 A number with no mark means an inactive call. Calls of active or inactive are those of the source.
# How the values were obtained:
# Assay in all cases: NCI-60 one-dose screen, 48 h (100 = growth as untreated, 0 = no growth, -100 = all killed)
# Settings in all cases: 10 µM unless noted
# [1] = system: T-47D breast
# [2] = system: BT-549 breast
# [3] = system: MDA-MB-435 melanoma
# [4] = system: SW-620 colon
# [5] = system: MCF7 breast
# [6] = system: HCC-2998 colon
# [7] = system: KM12 colon
# [8] = system: HCT-116 colon
Structure (SMILES),growth [1],growth [2],growth [3],growth [4],growth [5],growth [6],growth [7],growth [8]
O=C(Cc1ccc(Nc2ccnc(C(F)(F)F)c2)cc1)N/N=C/c1ccccc1O,18.4%,50.2%,34.7%,38.3%,12.9%,40.5%,30.7%,–
C[C@@H]1C[C@H](N)C[C@H](c2ccncc2NC(=O)c2ccc(F)c(-c3c(F)cccc3F)n2)C1,4.14% (active),51.2%,34.5%,45.5%,40.2%,–,48.3%,48.1%
Clc1ccccc1Nc1nnc(-c2ccncc2)s1,89.5%,90.4%,93.6%,91.6%,96%,106%,107%,102%
ClCc1cccc(CSc2ncnc3c2ncn3Cc2cccc(CCl)c2)c1,-64.7% (active),-69.6% (active),9.56% (active),-45.6% (active),13.3%,-71.7% (active),57.9%,-79.6% (active)
Cc1cc(C#Cc2ccccc2)ccc1-n1c(/C=C/c2ccc(F)cc2)nc2ccccc2c1=O,41%,90.4%,66.9%,47.8%,38.8%,86.6%,62.5%,–
CC(C)N1CCN(c2ccncc2S(=O)(=O)N2CCN(C)CC2)CC1,96.2%,107%,101%,105%,94.1%,106%,99.1%,–
COc1ccc(-c2nc(-c3ccccc3OCc3ccccc3OC)nc(C)c2C(C)=O)cc1,61%,98.4%,90.4%,67.5%,83.8%,86.2%,64.4%,–
N=c1n(Cc2ccccc2)c(N)cc(=O)n1Cc1ccccc1,26.7%,3.02% (active),37.2%,20.7%,23.4%,67.4%,39.2%,–
Cc1cc(C)c2c(n1)sc1c(Nc3ccc(O)cc3)ncnc12,39.6%,–,36.6%,45.6%,20.3%,63.3%,50.3%,29.2%
Cc1[nH]n(C(=O)c2ccncc2)c(=O)c1N=Nc1ccc(O)c(C(=O)O)c1,132%,–,126%,105%,109%,117%,104%,75.3%
COc1cc(/C=C/c2ccc3c(Br)cc(Br)c(O)c3n2)ccc1O,4.66% (active),–,32%,18.3%,10.2%,35%,20.8%,–
COc1cc(NCCCCC(C)N)c2nccc(C)c2c1 (centres undefined),48.1%,–,106%,93.3%,4.24% (active),63.9%,94.7%,99.2%
O=C(Nc1ccc(Br)cc1)Nc1ccccc1Cl,74.9%,–,102%,96.4%,71%,91%,90.4%,71.8%
CCOc1c(C#N)c2c(N)ncnc2n1C1OC(CO)C(O)C1O (centres undefined),15.4%,–,18.1%,4.66% (active),-3.56% (active),84.1%,10.6%,3.41% (active)
COc1ccc(C(=O)C(CN(C)C)c2ccccc2)cc1 (centres undefined),9.93% (active),–,25.4%,-84.7% (active),-1.32% (active),93.9%,6.49% (active),-99.1% (active)
COc1cccc(OCC(O)CN2CCN(c3ccccc3)CC2)c1 (centres undefined),100%,–,121%,112%,108%,106%,112%,112%
O=C1OCC2=C1C(c1cccc(Br)c1)c1cc3c(cc1N2CCO)OCCO3 (centres undefined),76.9%,–,-40.4% (active),21.3%,18.2%,–,-33.9% (active),6.29% (active)
